Screen size: about 48,000 compounds; about 13,000 (27%) showed an effect of 50% or more. Some of the results follow.
system: Wolbachia pipientis; assay: Anti-Wolbachia Cell-Based Screen; assay type: functional; parameters: scale not given: in the data most compounds retested in dose-response had high values; settings: 5 µM

Structure (SMILES)	Percent Effect [%]
COc1cccc(Nc2nc(-c3ccncc3)nc3c2CNCC3)c1.Cl	140.9
Cc1ccc2c(n1)N(C)CCN(C(=O)C1CC1)C2.O=C(O)C(F)(F)F	-19.49
Cc1cc(C(=O)N[C@H](C)c2onc(C)c2C(=O)O)c(C)o1.Cl	-8.572
Cc1cc(C(=O)N2CC[C@@H]3CO[C@@H](CN4CCCC4)[C@@H]3C2)no1	-4.858
COC(=O)CCCN(C)C(c1cccnc1)c1ccc(F)cc1F (centres undefined)	-20.53
Cc1ccccc1-n1cnnc1SCC1CCCCO1 (centres undefined)	0.1895
CN(CC(=O)NCC(CCO)c1ccccc1)C(=O)OC(C)(C)C (centres undefined)	2.407
COCCOc1ncccc1CNC(=O)N1CCCCCC1	13.83
CCC(NC(=O)NCc1ccoc1C)c1c(C)nn(C)c1C (centres undefined)	3.251
O=C(NCc1ccc(-n2cncn2)nc1)c1ccoc1	0.1706
OCCNc1nccc(-c2c[nH]nc2-c2ccco2)n1	131.5
Cc1nccc(CN2CC[C@@]3(CCCN3Cc3ccccc3)[C@@H](O)C2)n1	93.51
CN1CCCC(c2cccc(CCC(=O)NCC3(C)COC3)n2)C1 (centres undefined)	99.75
COc1ccc(-c2cnc(CN3CCCC3Cn3cncn3)o2)cc1 (centres undefined)	-4.543
O=C(c1cnco1)N1CCCC(Cc2nccs2)C1 (centres undefined)	-3.557
CN(C)C(=O)COCc1ncn2c1CN(c1ncc(F)cn1)CCC2	5.015
O=C(c1nc2c(s1)CCCN2CC1CC1)N1CCOCC1	13.28
Cc1nc2n(n1)CC(Nc1ncnc3c1CCC3)CC2 (centres undefined)	2.355
CCN(Cc1noc(CC(C)C)n1)Cc1ccccc1OCC(=O)O	3.118
COc1cccc(N2CCN(CC(O)c3cc(C)sc3C)CC2)c1 (centres undefined)	-7.346
Cc1oc(NC(=O)C(C)N2CCN(C(=O)C3CC3)CC2)c(C#N)c1C (centres undefined)	9.3
COCCN1CCN(Cc2ccc3nsnc3c2)[C@H]2CS(=O)(=O)C[C@H]21	0.2231

Structure (SMILES)	Percent Effect [%]
CN1CCN(CCO)C(=O)C12CCN(c1nccs1)CC2	3.933
Cc1cc(C)c2[nH]c(=O)c(CN3CCC(O)(CN(C)C)C3)cc2c1 (centres undefined)	-2.791
CC(=O)N1CCC2(C1)c1ccccc1S(=O)(=O)N2C (centres undefined)	115.8
Clc1ccc2cccnc2c1CN1CCCC1Cn1cncn1 (centres undefined)	-9.545
CCc1nnc(CN2CCC(C3CCCCCN3C(C)=O)CC2)o1.Cl (centres undefined)	2.52
Cc1nccn1C1CCCN(C(=O)c2ccc3cc[nH]c3c2)C1 (centres undefined)	104
CCN(Cc1ccoc1)C(=O)NC1CCN(CC2CCCC2)CC1	-1.692
O=S1(=O)COCCN1CCCOc1ccc(F)cc1	1.2
COCC(=O)NC[C@@]1(COc2cccnc2)C[C@@H](O)[C@@H](O)C1.Cl	-0.8237
CNCc1ccc([C@@H]2CN(C)C[C@H]2C(N)=O)cc1.Cl	68.94
c1cc2c(cc1CSCc1noc(C3CC3)n1)OCCO2	98.07
Cc1nc(CN2CCN(C(=O)CCc3ccco3)CC2)cs1	84.98
Cc1nnc(CSc2ccc(C(F)(F)F)cn2)o1	-11.49
Cc1cc(N2CCCN(c3nc(C)nc(C)c3C)CC2)ccn1	23.81
CNC(=O)c1cnc2n1CCN(Cc1cccnc1OC)C2	-12.45
CN(C)C(=O)COCC1CN(Cc2cccs2)Cc2ncn(C)c21.O=C(O)C(F)(F)F.O=C(O)C(F)(F)F (centres undefined)	100.2
OCCCNC1CCc2cc3c(cc21)OCCO3 (centres undefined)	0.5317
Fc1cccc(N2CCOC3(CCCN(c4cnccn4)C3)C2)c1 (centres undefined)	11.27
CCn1ccnc1CN1CCN(CCOc2ccccc2OC)CC1	1.541
Cc1cc(CN(C)C(=O)NCc2ccnc(OC3CCCC3)c2)no1	7.98
CCOC(=O)C1CCN(C(=O)c2cnn(-c3ccccc3F)c2N)CC1	125.9
CS(=O)(=O)N1C[C@@H](C(=O)Nc2cnccn2)C[C@H]2OCC[C@H]21	-10.64

Structure (SMILES)	Percent Effect [%]
c1cnc(N2CCN(Cn3nccc3-c3cccnc3)CC2)nc1	3.122
Cn1ccnc1C1CCN(S(=O)(=O)c2ccc3oc(=O)[nH]c3c2)CC1	-28.87
O=C(NCCc1cccc(Cl)c1)C1CCOCC1	2.096
Cc1[nH]ccc1C(=O)N1CCC(c2nnc(Cn3cccn3)n2C)CC1	-8.959
CN(C)CCOCC1CN(Cc2ccsc2)Cc2nnn(C)c21.O=C(O)C(F)(F)F.O=C(O)C(F)(F)F (centres undefined)	121.1
CCCn1cc(C(=O)NCCC(=O)NC2CCCCC2)c(C)n1	-18.08
CN(C)CCO[C@@H]1CC[C@H]2[C@H]1OCCN2C(=O)c1ccncc1	113.2
CCN1C[C@H]2CCN(C(C)=O)CC[C@H]2S1(=O)=O	7.241
Cc1ccc(C(=O)N2CCC3(CC(N(C)c4ccncn4)C3)C2)cn1 (centres undefined)	100.9
Cc1cc(NC(=O)NCC(CC(C)C)N2CCOCC2)n(C)n1 (centres undefined)	103.9
COc1ccc(C(=O)NS(=O)(=O)c2cccc(C#N)c2)cc1	98.14
Cc1cc(C)n(CC2CN(CC(=O)Nc3nncs3)CCO2)n1 (centres undefined)	-6.247
CN(C)CC(=O)N1CCC2(CCc3ccc(-c4ccncc4)cc32)CC1.O=C(O)C(F)(F)F.O=C(O)C(F)(F)F	-5.921
Cc1cccc(CN2CC3(CCNCC3)OCC2=O)n1	-5.931
O=C(CCc1ccc(-n2cnnn2)cc1)Nc1nncs1	117.3
Cc1nc(CN2CCC3(CCCN(C(=O)c4cnccn4)C3)C2)cs1.O=C(O)C(F)(F)F (centres undefined)	-5.513
COCC(=O)N(Cc1cccc(C)c1)Cc1ccccc1OC	-10.99
COCC1CN(Cc2c(C)noc2C)Cc2ccnn2C1.O=C(O)C(F)(F)F.O=C(O)C(F)(F)F (centres undefined)	-2.816
Cc1ccoc1C(=O)N1CC[C@H]2[C@H](C[C@@H](CN3CCCC3)N2C)C1.O=C(O)C(F)(F)F.O=C(O)C(F)(F)F	96.15
COC(=O)N1CCN(Cc2ccccc2C(C)(C)C#N)CC1	-9.14
